Source: PubChem (National Center for Advancing Translational Sciences (NCATS))
In the library only some 18% were active in any assay of this set; here they are far more common.
TDP1 block: TDP1 (human) enzyme inhibition | Q9NUW8 | recombinant TDP1, AlphaScreen DNA substrate cleavage | Potency, µM (highest dose often 130 µM), for inactives: at the top dose activity change, negative = inhibition, actives largely listed as inhibitors | actives 0.28% (n = 350,000) | AID 485290; note: potency is the fitted concentration of half-maximal effect; nearly all actives have a fitted effect of over 40% in size
Target sequence (Q9NUW8 whole entry, looked up): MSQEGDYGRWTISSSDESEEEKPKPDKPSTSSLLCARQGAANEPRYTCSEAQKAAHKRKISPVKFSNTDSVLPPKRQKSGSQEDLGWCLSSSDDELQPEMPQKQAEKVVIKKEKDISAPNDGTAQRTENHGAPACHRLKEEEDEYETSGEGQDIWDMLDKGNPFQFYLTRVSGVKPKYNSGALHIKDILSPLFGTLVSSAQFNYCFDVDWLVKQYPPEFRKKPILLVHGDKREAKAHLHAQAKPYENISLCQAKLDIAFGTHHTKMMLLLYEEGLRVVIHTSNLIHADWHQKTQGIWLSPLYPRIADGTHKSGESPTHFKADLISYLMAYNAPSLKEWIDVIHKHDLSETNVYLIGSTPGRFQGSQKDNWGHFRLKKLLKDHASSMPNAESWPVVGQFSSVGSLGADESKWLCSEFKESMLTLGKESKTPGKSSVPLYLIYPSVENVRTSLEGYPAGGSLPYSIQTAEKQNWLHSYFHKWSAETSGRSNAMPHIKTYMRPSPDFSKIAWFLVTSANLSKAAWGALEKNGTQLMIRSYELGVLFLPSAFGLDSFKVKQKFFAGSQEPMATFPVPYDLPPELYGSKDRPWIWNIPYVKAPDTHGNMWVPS
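Here, a 5' biotin and 3' phosphotyrosine-FITC DNA oligonucleotide reports Tdp1 activity: intact substrate bridges AlphaScreen beads, while cleavage leaves a 3' phosphate and drops signal. All incubations at room temperature.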
Six1-Eya2 inh: blocks human Six1 binding to Eya2. Q15475+O00167. AlphaScreen GST-Six1/His-Eya2 binding, biochemical; active compounds read low. activity change, % (test concentration not listed). actives 0.56% (n = 360,000). AID 651725; in the data active = activity change below about -65%; inconclusive = mostly about -30% to -63%
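AlphaScreen luminescence read after one hour at 37 °C in darkness. Pin-transferred compounds met GST-Six1 and His-Eya2 protein (5X stock 250 nM/500 nM) plus glutathione donor and Ni-chelate acceptor beads (5X, 50 ug/mL).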
CtBP-E1A inh: inhibitors of CtBP/E1A interaction | activity change, % (concentration not given with the values) | AlphaScreen GST-E1A/His-CtBP binding, 1536-well; active compounds read low | actives 0.49% (n = 340,000); in the data active = activity change below about -65%; inconclusive = mostly about -30% to -63%
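GST-E1A and His-tagged CtBP (125 nM each as 5X stock) were preincubated with pin-transferred compound for 2 h at 37 °C in the dark, then glutathione donor and nickel acceptor beads were added for 1 h before AlphaScreen reading.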
DT40 TDP1 no CPT: qHTS for Inhibitors of human tyrosyl-DNA phosphodiesterase 1 (TDP1): qHTS in cells in absence of CPT; DT40 Tdp1-/- hTDP1 cells, no CPT, ATP luminescence, 48 h; Potency, µM (top dose mostly 46.2 µM), for the others: at the highest dose activity change, negative = growth inhibition, hits mostly inhibitors; actives 15% (n = 420,000); AID 686978, 2013; note: potency is the fitted concentration of half-maximal effect; nearly all actives have a fitted effect of over 55% in size
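Stably hTDP1-transfected Tdp1-null chicken DT40 cells were treated with library compounds minus camptothecin and grown for at least 48 hr at 37 °C, after which cellular ATP was quantified by luminescence.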
DT40 TDP1 CPT: growth inhibition of DT40 Tdp1-/-;hTDP1 cells with camptothecin (screen for TDP1 inhibitors); chicken DT40 Tdp1-/-;hTDP1 cells + 20 nM CPT, ATP luminescence, 48 h; Potency, µM (series often up to 46.2 µM), for inactives: at the highest dose activity change, negative = growth inhibition, most hits filed as inhibitors; actives 12% (n = 420,000); AID 686979; note: potency is the fitted concentration of half-maximal effect; nearly all actives have a fitted effect of over 55% in size
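Cell growth measured by CellTiter-Glo luminescence after a minimum 48 h, 37 C compound exposure with 20 nM CPT in Tdp1-knockout DT40 cells stably expressing hTDP1, seeded 400/well; qHTS titration format.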
IL-1B inflam inh: inhibitors of inflammasome signaling (IL-1 beta secretion). THP-1 LPS/ATP IL-1B secretion, AlphaLISA, 16 h; active compounds read low. activity change, % at 57.5 µM. actives 4.7% (n = 360,000). AID 743279; in the data active = activity change below about -50%; inconclusive = mostly about -30% to -49%
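Secreted IL-1B measured by AlphaLISA bead assay after 16 h compound exposure of THP-1 cells; compounds (final up to 57.5 uM) added 1 h before LPS (250 ng/mL) and ATP (1.25 mM) stimulation; lower signal means less secretion.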
Starred values were filed as active, the others as inactive; ? = inconclusive; . = no result shown; [ ] = another dose, or the depositor's remark. Unless noted, calls come from the whole dose curve; as a rule, active = well fitted curve in the direction sought with a large enough effect; inconclusive = small, poorly fitted or top-dose-only effect, or another doubt; inactive = no such curve, though single readings can be large; an effect the other way counts as inactive or inconclusive. % is set by controls: 0 for no effect and ±100 for the full control effect.

SMILES	TDP1 block	Six1-Eya2 inh	CtBP-E1A inh	DT40 TDP1 no CPT	DT40 TDP1 CPT	IL-1B inflam inh
CN(CCN1CCOCC1)C(=O)c1cc(COc2ccc(F)cc2Cl)on1	.	4	2	-22%	-15%	-12
O=C(NCc1cccc(F)c1)C1CCCN(C(=O)N2CCOc3ccccc32)C1 (stereo unspecified)	5%	.	.	0%	2%	.
O=C(Nc1nc2c(s1)CCCC2)c1cc2n(n1)C(C(F)(F)F)CC(C1CC1)N2 (stereo unspecified)	7%	9	0	?	-25%	-60*
CC(C)/C=C1\CC/C(=C\c2ccc(N(C)C)cc2)C1=O	3%	8	-1	?	-28%	?
Cn1c(CNC(=O)c2ccccc2)nnc1SCC(=O)Nc1nccs1	5%	-7	15	?	15µM*	33
O=C1c2ccccc2C(Nc2cccnc2)N1Cc1ccccc1 (stereo unspecified)	-1%	0	3	-20%	-13%	0
CCc1ccc(/C=C2\Oc3cc(OC(=O)N4CCOCC4)ccc3C2=O)cc1	7%	5	9	15µM*	?	-2
COc1ccc(C(=O)Nc2ccc(C)c(S(=O)(=O)N3CCOCC3)c2)cc1S(=O)(=O)N1CCCC1	.	-17	4	?	21µM*	14
COc1ccc(-n2c3c(c(=O)[nH]c2=O)C(C(F)(F)F)(C(F)(F)F)N=C(CC(C)C)N3)cc1	1%	1	4	-16%	-25%	13
O=C(CCC(=O)N1CCSc2ccccc21)NCc1ccccc1	.	-4	2	-9%	?	-12
O=C(CNc1cccc2ccccc12)N/N=C/c1ccccn1	7%	-15	-7	?	?	.
O=C(Nc1ccc(O)cc1)c1ccc(C(=O)c2ccccc2)o1	7%	-13	-16	20µM*	25µM*	-17
C/C(CCc1ccc2c(c1)OCO2)=N\N=C(/N)SC1CC(=O)N(c2ccc(Cl)cc2)C1=O (stereo unspecified)	4%	-5	10	-20%	-21%	12
CCN(CC(=O)Nc1cccc(S(=O)(=O)N(C)c2ccccc2)c1)Cc1ccccc1	0%	2	3	?	18µM*	5
O=C1C(Nc2ccc(O)cc2)=C/C(=N/S(=O)(=O)c2cccs2)c2ccccc21	11%	-77*	?	1.5µM*	1.2µM*	-99*
CN(CCO)c1nc(N)c2c(N)nc3c(c2c1C#N)CC(=O)N3C1CCCC1	9%	.	.	.	.	.
COc1ccccc1NS(=O)(=O)c1ccc(C(=O)NCc2ccncc2)cc1	1%	-5	4	-26%	-26%	25
CCc1nnc(NC(=O)CSc2nc(C)c3c(c2C#N)CCCC3)s1	3%	-13	-19	18µM*	18µM*	0
COc1ccc(OC(C)C(=O)Nc2ccc([N+](=O)[O-])cc2)cc1 (stereo unspecified)	6%	-1	0	21µM*	?	0
COc1ccc(NC(=O)/C(C#N)=C/c2cc(C)n(-c3ccc(F)cc3)c2C)cc1	3%	.	.	-21%	-19%	.
CON(C)c1nc(OCCNC(=O)OCc2ccc(Cl)cc2Cl)nc(N(C)C)n1	5%	2	0	8.2µM*	16µM*	45
CC(=O)c1ccc(S(=O)(=O)N2CCn3cccc3C2c2ccc(F)c(F)c2)cc1 (stereo unspecified)	5%	.	.	21µM*	?	.
O=C(Cc1cccs1)N(Cc1ccco1)C1(C(=O)NC2CCCCC2)CCCCC1	5%	3	1	18µM*	15µM*	?
Cc1ccc(N2C(=O)c3ccccc3C2Nc2cccnc2)nc1 (stereo unspecified)	-3%	-1	-2	26µM*	15µM*	12
CC(=O)N1CCc2c(sc(NC(=O)C3COc4ccccc4O3)c2C(N)=O)C1 (stereo unspecified)	4%	-3	-9	?	21µM*	-22
SMILES	TDP1 block	Six1-Eya2 inh	CtBP-E1A inh	DT40 TDP1 no CPT	DT40 TDP1 CPT	IL-1B inflam inh
Clc1ccc(Nc2c(-c3ccccc3Cl)nc3ccc(Cl)cn23)cc1	3%	.	.	26µM*	?	.
Cc1ccc(S(=O)(=O)Nc2ccc(C(=O)NCCCN3CCOCC3)cc2)cc1[N+](=O)[O-]	1%	4	3	-10%	5%	4
O=C(O)CCCC(=O)Nc1ccc2c(c1)oc1ccccc12	.	-17	1	21%	2%	53
COc1ccc(CNC(C)C23CC4CC(CC(C4)C2)C3)c(OC)c1OC (stereo unspecified)	.	-1	.	15µM*	?	?
CC(=O)CSc1ccc(-c2nc3cc(C)c(C)cc3[nH]2)cn1	3%	0	-13	?	?	-82*
Cc1ccc(OCCCC(=O)Nc2nccs2)cc1	5%	-13	-4	-22%	2%	-20
Cc1ccc(C#CC[N+]2(CC#Cc3ccc(C)cc3)CCCCC2)cc1	3%	3	-10	0.029µM*	0.46µM*	-86*
O=S(=O)(c1ccc2nc(Nc3ccccc3)ccc2c1)N1CCCCC1	-4%	2	-2	16µM*	?	-67*
CCOc1ccc(C(=O)N2CCc3ccccc32)cc1	1%	-6	.	-20%	-29%	8
C=CC(C1=CC(=O)C(OC)=C(OC)C1=O)c1ccccc1 (stereo unspecified)	20%[56.1 µM]	.	.	0.73µM*	0.82µM*	.
O=C(c1ccco1)N1CCN(C(c2ccccc2Cl)c2nnnn2Cc2ccco2)CC1 (stereo unspecified)	0%	0	2	?	16µM*	-2
O=C(NC(Cc1c[nH]c2ccccc12)C(=O)N1CCOCC1)c1cccs1 (stereo unspecified)	4%	6	-10	-5%	3%	1
CNC(=O)CN1C(=O)NC2(CCc3ccccc3C2)C1=O (stereo unspecified)	-3%	-13	7	1%	13%	13
COc1ccccc1N(C(=O)c1ccco1)C(C(=O)NC1CCCC1)c1cccs1 (stereo unspecified)	.	-3	-20	-28%	-8%	-2
CCCOc1ccc(C2C(C(=O)c3ccc(C)o3)=C(O)C(=O)N2CCN2CCOCC2)cc1OC (stereo unspecified)	2%	0	1	-2%	-12%	0
COc1ccc(C(=O)c2sc(Nc3ccc(NC(C)=O)cc3)nc2C)cc1	.	-4	0	16µM*	29µM*	44
COc1ccc(C(CNC(=O)c2cccc(S(=O)(=O)Nc3ccc(C)cc3)c2)N2CCCCC2)cc1 (stereo unspecified)	.	-8	-6	?	?	?
N#Cc1ccc(Cn2c(=O)oc3ccccc32)cc1	.	3	11	4%	-2%	27
C#CCn1c(=NC(=O)CN2C(=O)CCC2=O)sc2cccc(C)c21	0%	6	1	?	-18%	1
O=C(O)C1CC(C(=O)O)SS1 (stereo unspecified)	.	-8	0	-31%	-5%	-11
